From PubChem BioAssay come the findings set out here.

SMILES strings stand for the structures. Inconclusive results are not listed. Activity calls are given as the source filed them.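 How the source made its calls, unless noted: active means percent response above a set limit, the screen-wide mean plus 3 SD (cut at about 130% in these data); inactive means the rest.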

A short description of assay [1]: yeast TOR pathway RPL19A-GFP modulators, primary screen, cell-based, S. cerevisiae, multiplex flow cytometry (AID 1862; in the data active means percent of DMSO control GFP below about 86%;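 further: lower values mimic rapamycin by blocking the RPL19A rise seen in DMSO cells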). As to conditions: S. cerevisiae RPL19A-GFP strain, flow cytometry fluorescence, 3 h; at 10 µM; stronger effect = lower value. (In general: In flow cytometry, cells or beads pass a laser one at a time.)
Assay [2] is described as follows: modulators of MEP2-GFP levels in yeast, primary screen, S. cerevisiae, multiplex flow cytometry (AID 1867;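 active means GFP response, as percent of the DMSO control, above the screen-wide mean plus 3 SD, about 139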;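 further: median GFP channel fluorescence of barcode-gated MEP2-GFP cells measured by flow cytometry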). The settings on record: S. cerevisiae MEP2-GFP strain, 3 h, at 10 µM, stronger effect = higher value, 100% means same as DMSO wells.
Assay [3] can be described thus: modulators of CIT2-GFP expression in yeast, primary screen, S. cerevisiae, GFP fusion, multiplex flow cytometry (AID 1870).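 Further: barcoded CIT2-GFP strain pooled with four other GFP strains with rapamycin as positive control; median GFP fluorescence per well over plate mean of DMSO wells so 100% = DMSO.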 The settings on record: 3 h, at 10 µM, stronger effect = higher value.
Assay [4] is described as follows: modulators of LAP4-GFP expression in yeast, primary screen, S. cerevisiae, multiplex flow cytometry (AID 1873;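 active means GFP signal, as percent of the solvent control, above the screen mean plus 3 SD, about 149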). As to conditions: 3 h, at 10 µM, stronger effect = higher value.
Assay [5] in a line: modulators of AGP1-GFP expression in yeast TOR pathway, primary screen, cell-based, multiplex flow cytometry, S. cerevisiae (AID 1887;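 active means GFP signal above the screen-wide mean plus 3 SD, that is over about 124.5% of the solvent control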;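 further: AGP1-GFP fusion strain of S. cerevisiae within a five-strain barcoded multiplex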). As to conditions: 3 h, at 10 µM, stronger effect = higher value.
The nature of assay [6]: inhibitors of CD8+ T cell-vesicle binding, pilot screen, LFA-1/ICAM-1 modulator project, MLPCN validation set, flow cytometry (AID 2523;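 active means response below a set limit, under 55% cells CD8-positive and vesicle-bound, and CD8 cells' 90th-percentile brightness under 279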;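 on vesicle binding response: mean PE anti-B7-1 fluorescence of CD8+ cells relative to row control; 100% = QL9-loaded vesicles with DMSO vehicle in the same plate row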). The settings on record: 2C mouse CD8+ T cells, at 7 µM, stronger effect = lower value; double positive events: measured here: CD8+/vesicle+ event percentage.
For assay [7], the target named is Integrin beta-1 (Homo sapiens) + Integrin alpha-4 (Homo sapiens) (UniProt P13612+P05556). Kind of assay: inhibition of HUTS-21 binding to VLA-4, pilot screen, VLA-4 allosteric modulator project, U937 cells, HUTS-21 mAb, flow cytometry, validation set (AID 2674;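 active means inhibition above 50%, about 3 SD of the validation set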;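 further: antibody binding induced by the VLA-4 ligand LDV present at three times its Kd; 0% = LDV ligand with antibody and no compound and 100% = antibody without LDV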). The settings on record: HUTS-21 LIBS mAb binding, at 6.7 µM, stronger effect = higher value, binding induced by LDV ligand.

Assay [8] in a line: superoxide lowering in aged yeast cells, pilot screen, validation compound set (AID 2706;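 active means superoxide response below 65% of plate, a cut near 3 SD across the whole screen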;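 further: yeast exposed to compound for one week at 30 degrees C before staining; 100% = mean of all compound wells on the same plate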). As to conditions: S. cerevisiae aging, superoxide DHE fluorescence; at 10 µM; stronger effect = lower value.
The target of assay [9] is Beta-adrenergic receptor kinase 1 (Homo sapiens) (UniProt P25098). Kind of assay: GRK2 binders displacing RNA aptamer, biochemical, validation, human GRK2, bead flow cytometry (AID 488806;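 active means aptamer binding inhibition above 30%, about 3 SD of noise from non-fluorescent compounds; inactive means inhibition at or below 30%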). The settings on record: bead-bound GRK2, FAM-aptamer displacement, at 10 µM, stronger effect = higher value.
Assay [10] has as its target Beta-2 adrenergic receptor (Homo sapiens) (UniProt P07550). Kind of assay: beta2AR agonists driving receptor internalization, pilot screen, cell-based, FAP fluorogen, flow cytometry, validation set (AID 504459;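 active means percent response above 42, roughly 3 SD of non-fluorescent test compounds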;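 further: agonist-driven loss of surface beta2AR via internalization measured by FAP dye flow cytometry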). As to conditions: Am2.2-beta2AR cells, FAP surface receptor flow cytometry; at 10 µM; stronger effect = higher value.
Assay [11] deals with AP-2 complex subunit beta (Homo sapiens) (UniProt P63010). Kind of assay: inhibitors of arrestin peptide binding to AP2, pilot screen, biochemical, validation set, GST-AP2 beads, flow cytometry (AID 504541;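 active means inhibition above 54%, about 3 SD of non-fluorescent compounds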;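 further: AP2 carries R879A mutation and is captured from E. coli lysate; bead-bound FITC arrestin peptide fluorescence measuring arrestin peptide binding to AP2; 0% = DMSO wells and 100% = excess unlabeled arrestin peptide control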). The settings on record: FITC arrestin peptide, at 10 µM, stronger effect = higher value, AP2 beta2 appendage fragment, R879A mutant.
Assay [12] in a line: yeast V-ATPase proton transport modulators, S. cerevisiae, pHLuorin, HTS validation (AID 504600; in the data active means response above about 15%;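 further: plate controls were DMSO for no effect and reference compound for full effect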). As to conditions: S. cerevisiae pHLuorin cytosolic pH, at 10 µM, stronger effect = higher value.
Assay [13] has as its system anti-desmoglein-3 scFv antibody binding to human DSG3. Nature of the assay: inhibitors of anti-DSG3 scFv binding to DSG3, pilot screen, biochemical, validation compound set, bead-based, flow cytometry (AID 588368;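 active means binding below the plate cutoff, the plate median minus 3 SD, with a reading above zero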;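 further: signal is the median channel fluorescence of bead-bound GFP antibody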). The settings on record: Protein G beads, DSG3-Fc, scFv-GFP binding, at 10 µM, stronger effect = lower value.
Assay [14] is described as follows: inhibitors of fungal efflux pumps CDR1, CDR2, MDR1, pilot screen, validation compound set, multiplex, phenotypic (AID 588506;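 active means efflux inhibition above 0.42, the validation set average plus 4 SD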;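 further: Nile Red retained in cells so higher fluorescence means more efflux inhibition; 0 = negative control wells and 1 = enniatin B 25 µM full block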). The settings on record: S. cerevisiae pump-expressing triplex, Nile Red efflux flow cytometry; at 10 µM; stronger effect = higher value; the pumps come from Candida albicans.
For assay [15], the target named is ATP-binding cassette sub-family B member 6 (Homo sapiens) (UniProt Q9NP58). Kind of assay: ABCB6 transporter inhibitors, pilot screen, K562-ABCB6 cells, flow cytometry, validation set (AID 588550;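 active means inhibition above the screen-wide mean plus 3 SD, about 51%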;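 further: 0% = DMSO wells and 100% = benzethonium chloride 70 µM positive control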). As to conditions: K562-ABCB6 porphyrin accumulation, 1 h, at 10 µM, stronger effect = higher value.
A short description of assay [16]: promoters of myeloid differentiation in arrested cells, primary screen, cell-based, GFP/MAC1 double positive, flow cytometry, validation set (AID 588685;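 active means differentiation response of at least 50%, scaled between solvent and reference control, from cells with both markers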;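 further: compound exposure lasts four days before antibody staining and flow analysis; 0% = DMSO wells and 100% = 5 µM fulvestrant positive control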). The settings on record: ER-HoxA9 marrow cells, stronger effect = higher value, normalized: vehicle 0, fulvestrant 100.

Sequence of Beta-2 adrenergic receptor (Homo sapiens) (P07550 whole entry, looked up): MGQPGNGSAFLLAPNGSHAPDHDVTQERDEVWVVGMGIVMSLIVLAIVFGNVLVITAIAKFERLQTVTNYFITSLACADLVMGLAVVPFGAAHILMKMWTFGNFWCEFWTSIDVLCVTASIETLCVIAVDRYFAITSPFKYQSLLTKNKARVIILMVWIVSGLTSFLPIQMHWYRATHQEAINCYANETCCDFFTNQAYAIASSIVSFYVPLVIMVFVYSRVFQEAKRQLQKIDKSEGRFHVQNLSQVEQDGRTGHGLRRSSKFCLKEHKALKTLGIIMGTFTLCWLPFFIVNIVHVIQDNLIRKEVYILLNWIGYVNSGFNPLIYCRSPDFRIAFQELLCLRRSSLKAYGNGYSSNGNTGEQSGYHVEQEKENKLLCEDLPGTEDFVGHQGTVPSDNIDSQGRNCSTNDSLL
Sequence of Integrin beta-1 (Homo sapiens) + Integrin alpha-4 (Homo sapiens) (P05556 whole entry, looked up): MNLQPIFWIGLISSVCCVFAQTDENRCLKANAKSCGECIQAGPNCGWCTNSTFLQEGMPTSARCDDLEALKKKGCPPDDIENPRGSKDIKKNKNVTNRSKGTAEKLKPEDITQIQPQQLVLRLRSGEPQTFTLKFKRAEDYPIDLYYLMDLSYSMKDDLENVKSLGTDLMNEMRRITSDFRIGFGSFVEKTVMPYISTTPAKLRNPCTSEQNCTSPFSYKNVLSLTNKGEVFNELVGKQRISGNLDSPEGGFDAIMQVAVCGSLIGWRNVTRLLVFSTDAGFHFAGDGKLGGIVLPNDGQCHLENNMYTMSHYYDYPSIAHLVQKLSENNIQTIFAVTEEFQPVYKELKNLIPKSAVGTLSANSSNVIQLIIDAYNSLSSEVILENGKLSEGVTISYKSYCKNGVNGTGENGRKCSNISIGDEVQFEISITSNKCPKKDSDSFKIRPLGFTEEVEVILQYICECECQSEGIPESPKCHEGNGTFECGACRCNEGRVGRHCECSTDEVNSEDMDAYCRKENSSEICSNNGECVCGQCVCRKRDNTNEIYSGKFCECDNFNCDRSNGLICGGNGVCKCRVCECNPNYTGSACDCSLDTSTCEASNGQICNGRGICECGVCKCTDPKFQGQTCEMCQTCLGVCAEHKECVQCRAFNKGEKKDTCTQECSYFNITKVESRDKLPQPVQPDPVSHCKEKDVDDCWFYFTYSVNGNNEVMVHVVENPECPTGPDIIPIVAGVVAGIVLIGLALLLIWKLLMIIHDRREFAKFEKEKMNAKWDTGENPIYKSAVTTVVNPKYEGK
Sequence of Integrin beta-1 (Homo sapiens) + Integrin alpha-4 (Homo sapiens) (P13612 whole entry, looked up): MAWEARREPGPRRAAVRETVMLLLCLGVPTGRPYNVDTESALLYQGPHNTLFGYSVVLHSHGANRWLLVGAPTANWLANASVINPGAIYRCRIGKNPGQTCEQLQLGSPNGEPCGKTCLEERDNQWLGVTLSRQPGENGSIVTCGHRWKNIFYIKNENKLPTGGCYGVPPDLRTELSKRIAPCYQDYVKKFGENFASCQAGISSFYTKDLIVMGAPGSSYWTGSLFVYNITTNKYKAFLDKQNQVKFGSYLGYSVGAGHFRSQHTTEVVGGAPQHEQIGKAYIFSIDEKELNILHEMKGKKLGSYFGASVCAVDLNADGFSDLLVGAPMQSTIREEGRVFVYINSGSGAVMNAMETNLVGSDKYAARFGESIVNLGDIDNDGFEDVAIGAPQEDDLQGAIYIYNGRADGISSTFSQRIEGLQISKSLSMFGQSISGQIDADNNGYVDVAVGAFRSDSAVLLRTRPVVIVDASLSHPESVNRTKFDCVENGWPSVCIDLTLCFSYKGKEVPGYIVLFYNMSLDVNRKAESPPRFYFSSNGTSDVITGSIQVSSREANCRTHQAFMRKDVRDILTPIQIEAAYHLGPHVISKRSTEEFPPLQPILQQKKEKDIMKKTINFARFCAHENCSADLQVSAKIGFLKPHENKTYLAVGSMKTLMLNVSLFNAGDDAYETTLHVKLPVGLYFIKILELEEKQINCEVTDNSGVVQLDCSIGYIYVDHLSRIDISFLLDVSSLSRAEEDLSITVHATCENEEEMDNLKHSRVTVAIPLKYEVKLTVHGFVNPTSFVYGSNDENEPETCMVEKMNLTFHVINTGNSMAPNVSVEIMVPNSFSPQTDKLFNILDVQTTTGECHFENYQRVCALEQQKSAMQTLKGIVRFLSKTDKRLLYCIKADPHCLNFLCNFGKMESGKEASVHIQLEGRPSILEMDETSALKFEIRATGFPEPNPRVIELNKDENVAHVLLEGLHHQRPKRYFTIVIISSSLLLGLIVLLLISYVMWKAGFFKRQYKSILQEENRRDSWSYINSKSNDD
Sequence of Beta-adrenergic receptor kinase 1 (Homo sapiens) (P25098 whole entry, looked up): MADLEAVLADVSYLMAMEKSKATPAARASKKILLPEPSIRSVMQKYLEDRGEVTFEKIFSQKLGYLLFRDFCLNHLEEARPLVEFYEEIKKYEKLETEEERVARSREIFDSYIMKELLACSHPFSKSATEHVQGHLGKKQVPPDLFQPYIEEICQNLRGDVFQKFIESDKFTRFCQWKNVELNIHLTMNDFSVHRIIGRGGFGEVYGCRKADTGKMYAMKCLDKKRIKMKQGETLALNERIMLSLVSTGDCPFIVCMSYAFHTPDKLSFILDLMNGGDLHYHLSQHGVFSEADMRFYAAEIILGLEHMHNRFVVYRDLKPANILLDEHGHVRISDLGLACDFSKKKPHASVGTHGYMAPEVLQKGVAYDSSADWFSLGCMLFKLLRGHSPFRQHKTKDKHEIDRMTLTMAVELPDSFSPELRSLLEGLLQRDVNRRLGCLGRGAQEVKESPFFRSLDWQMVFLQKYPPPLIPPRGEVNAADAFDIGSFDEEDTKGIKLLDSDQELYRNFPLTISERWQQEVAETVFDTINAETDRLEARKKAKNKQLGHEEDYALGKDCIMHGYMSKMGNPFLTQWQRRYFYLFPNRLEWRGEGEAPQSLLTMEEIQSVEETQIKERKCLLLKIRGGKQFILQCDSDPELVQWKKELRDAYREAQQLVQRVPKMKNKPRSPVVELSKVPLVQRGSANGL
Sequence of ATP-binding cassette sub-family B member 6 (Homo sapiens) (Q9NP58 whole entry, looked up): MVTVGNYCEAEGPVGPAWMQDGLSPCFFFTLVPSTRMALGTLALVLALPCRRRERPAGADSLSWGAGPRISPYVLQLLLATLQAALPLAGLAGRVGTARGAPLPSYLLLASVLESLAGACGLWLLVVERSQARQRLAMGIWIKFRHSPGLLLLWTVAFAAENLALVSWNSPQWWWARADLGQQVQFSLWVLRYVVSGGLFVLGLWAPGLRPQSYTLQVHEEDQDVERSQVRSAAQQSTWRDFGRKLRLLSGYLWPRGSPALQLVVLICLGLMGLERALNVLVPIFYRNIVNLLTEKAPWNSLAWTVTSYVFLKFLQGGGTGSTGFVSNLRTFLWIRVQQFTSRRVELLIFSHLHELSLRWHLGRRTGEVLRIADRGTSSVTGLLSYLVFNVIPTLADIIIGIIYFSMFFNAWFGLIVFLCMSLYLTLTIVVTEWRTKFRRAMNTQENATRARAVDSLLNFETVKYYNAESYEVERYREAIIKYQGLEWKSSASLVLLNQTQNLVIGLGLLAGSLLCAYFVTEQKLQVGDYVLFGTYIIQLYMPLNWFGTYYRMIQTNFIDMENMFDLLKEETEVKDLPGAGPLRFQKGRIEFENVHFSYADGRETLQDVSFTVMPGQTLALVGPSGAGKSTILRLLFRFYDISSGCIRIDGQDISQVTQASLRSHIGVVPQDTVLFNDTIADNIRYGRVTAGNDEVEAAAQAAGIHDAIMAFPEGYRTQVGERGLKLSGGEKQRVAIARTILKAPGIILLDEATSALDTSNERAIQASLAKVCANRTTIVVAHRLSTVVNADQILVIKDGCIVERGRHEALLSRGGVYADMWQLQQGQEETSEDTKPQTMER
Sequence of AP-2 complex subunit beta (Homo sapiens) (P63010 whole entry, looked up, the tested form may be a part, one chain of several): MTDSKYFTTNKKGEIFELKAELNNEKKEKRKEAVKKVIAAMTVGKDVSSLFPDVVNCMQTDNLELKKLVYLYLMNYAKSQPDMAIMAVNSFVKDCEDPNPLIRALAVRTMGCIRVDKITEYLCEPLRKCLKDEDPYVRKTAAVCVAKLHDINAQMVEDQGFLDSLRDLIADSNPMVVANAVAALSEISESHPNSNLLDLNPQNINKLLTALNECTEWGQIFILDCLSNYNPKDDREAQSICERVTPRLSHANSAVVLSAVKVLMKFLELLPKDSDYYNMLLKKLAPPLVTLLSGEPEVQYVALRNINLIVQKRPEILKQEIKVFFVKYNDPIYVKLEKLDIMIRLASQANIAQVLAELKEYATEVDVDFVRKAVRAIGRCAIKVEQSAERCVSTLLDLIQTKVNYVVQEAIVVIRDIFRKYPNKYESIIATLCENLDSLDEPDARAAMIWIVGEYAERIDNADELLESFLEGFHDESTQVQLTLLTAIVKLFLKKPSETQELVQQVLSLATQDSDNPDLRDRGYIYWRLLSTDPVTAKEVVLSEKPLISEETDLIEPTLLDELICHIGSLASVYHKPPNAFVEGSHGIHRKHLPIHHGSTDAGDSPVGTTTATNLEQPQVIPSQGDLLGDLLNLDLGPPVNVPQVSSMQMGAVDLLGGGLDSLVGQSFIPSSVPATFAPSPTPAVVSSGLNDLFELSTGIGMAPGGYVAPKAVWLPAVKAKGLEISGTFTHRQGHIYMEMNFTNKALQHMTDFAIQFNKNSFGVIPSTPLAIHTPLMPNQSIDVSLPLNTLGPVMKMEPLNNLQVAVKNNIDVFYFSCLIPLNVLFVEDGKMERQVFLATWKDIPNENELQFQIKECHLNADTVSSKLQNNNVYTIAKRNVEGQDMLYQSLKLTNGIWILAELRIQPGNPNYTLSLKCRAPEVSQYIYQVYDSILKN

As usually defined, the inhibition is the relative decrease from the control value, in per cent. As to `Cc1ccc(Nc2ncccc2C(=O)O)cc1C`, in assay [1], the percent of DMSO control GFP was 90.6% (inactive). Further, the results for the GFP response vs DMSO in [2] and in assay [4] were 123% (inactive) and 80.3% (inactive), respectively. In addition, the percent response of DMSO control in assay [3] is 103% (inactive). Besides, in assay [5], the GFP response, % of DMSO was 94.7% (inactive). In assay [6], this molecule showed a double positive events of 64.4%. In assay [6], the vesicle binding response is 264% (inactive). For the same molecule, the inhibition in [7] is 8.4% (inactive); in [11], -7.34% (inactive); in assay [15], 15% (inactive). For the same molecule, the superoxide response (% of plate) in [8] was 114% (inactive). Moreover, the aptamer binding inhibition in [9] is 2% (inactive). Moreover, the results for the response in [10] and in [12] were 0.08% (inactive) and -0.86% (inactive), respectively. In addition, in [13], the binding (% of control) was 105% (inactive). The efflux inhibition (fraction of control) in assay [14] was -0.31 (inactive). Besides, the differentiation response in assay [16] was 6.55% (inactive).

For the molecule `O=C1C(Cc2ccccc2)NC(=S)N1c1ccccc1` (stereo not given), in assay [1], the percent of DMSO control GFP was 96.1% (inactive). For the same molecule, the figures for the GFP response vs DMSO in assay [2] and in [4] were 105% (inactive) and 115% (inactive), respectively. Further, the percent response of DMSO control in [3] was 92% (inactive). Further, in assay [5], the GFP response, % of DMSO was 99.4% (inactive). This molecule also came in with a double positive events in assay [6] of 60.7%. For the same molecule, the vesicle binding response in [6] was 179% (inactive). Further, the inhibition in assay [7] was -14.1% (inactive); in assay [11], -7.42% (inactive); in [15], 9% (inactive). Moreover, the superoxide response (% of plate) in assay [8] is 98.2% (inactive). For the same molecule, the aptamer binding inhibition in [9] is 5% (inactive). For the same molecule, the response in assay [10] is -16.9% (inactive); in assay [12] it was 13.2% (inactive). In [13], the binding (% of control) is 98.7% (inactive). Also, the efflux inhibition (fraction of control) in assay [14] is -0.24 (inactive). In assay [16], the differentiation response is -28% (inactive).

In the case of `O=C(/C=C/c1c[nH]c2ccccc12)c1cccc2ccccc12`, in assay [1], the percent of DMSO control GFP was 106% (inactive). Moreover, the GFP response vs DMSO was 103% (inactive) in assay [2] and 132% (inactive) in assay [4]. Also, in assay [3], the percent response of DMSO control was 92.9% (inactive). Besides, the GFP response, % of DMSO in assay [5] was 94.9% (inactive). The same molecule returned a double positive events in [6] of 61.4%. The vesicle binding response in assay [6] was 336% (inactive). The inhibition in [7] is -72.8% (inactive); in assay [11], -4.72% (inactive); in [15], 6% (inactive). Further, the superoxide response (% of plate) in [8] is 94% (inactive). Further, the aptamer binding inhibition in assay [9] was 2% (inactive). The values for the response in [10] and in [12] were 63.6% (active) and -1.5% (inactive), respectively. Moreover, the binding (% of control) in [13] is 100% (inactive). The efflux inhibition (fraction of control) in [14] is 0.19 (inactive). In assay [16], the differentiation response is -12% (inactive).

As for `Cc1ccc(C)c(OCCCC(C)(C)C(=O)O)c1`, the percent of DMSO control GFP in assay [1] is 98% (inactive). The figures for the GFP response vs DMSO in assay [2] and in [4] were 97.2% (inactive) and 122% (inactive), respectively. For the same molecule, in assay [3], the percent response of DMSO control was 95.4% (inactive). Also, the GFP response, % of DMSO in assay [5] was 89.6% (inactive). For the same molecule, the double positive events in assay [6] worked out at 62.8%. The vesicle binding response in [6] was 203% (inactive). Moreover, the inhibition in assay [7] was -0.45% (inactive); in assay [11] it was -6.6% (inactive); in [15] it was 10% (inactive). Also, the superoxide response (% of plate) in assay [8] was 104% (inactive). Further, the aptamer binding inhibition in assay [9] was 4% (inactive). Moreover, the response in [10] is -7.3% (inactive); in [12] it was 4.38% (inactive). The binding (% of control) in [13] was 96.4% (inactive). In addition, the efflux inhibition (fraction of control) in [14] is 0.05 (inactive). Moreover, in assay [16], the differentiation response was 6.11% (inactive).

`O=C(Nc1ccc(N2CCOCC2)cc1)c1ccc(-c2ccccc2[N+](=O)[O-])o1`: in assay [1], the percent of DMSO control GFP was 102% (inactive). The GFP response vs DMSO was 102% (inactive) in assay [2] and 96.5% (inactive) in assay [4]. Besides, the percent response of DMSO control in [3] is 106% (inactive). The GFP response, % of DMSO in [5] was 98.8% (inactive). Further, the double positive events in assay [6] was 68.5%. In addition, the vesicle binding response in assay [6] is 132% (inactive). The inhibition in assay [7] was 3.98% (inactive); in assay [11], -4.06% (inactive); in assay [15], 6% (inactive). Also, the superoxide response (% of plate) in [8] was 99.9% (inactive). The aptamer binding inhibition in assay [9] is 5% (inactive). Also, the response in assay [10] is 8.71% (inactive); in [12], 1.65% (inactive). The binding (% of control) in assay [13] is 97.9% (inactive). Also, the efflux inhibition (fraction of control) in [14] was 0.07 (inactive). Also, in assay [16], the differentiation response is -1.88% (inactive).
